According to PubChem BioAssay (NCATS):
Inconclusive results are not listed. Activity calls are given as the source filed them. Unless noted, calls follow the shape of the dose curve; as a rule, active = well fitted curve in the direction sought with a large enough effect; inconclusive = small, poorly fitted or top-dose-only effect, or another doubt; inactive = no such curve, though single readings can be large; an effect the other way counts as inactive or inconclusive.

Tests used:
[1] = qHTS for Inhibitors of Plasmodium falciparum (DD2) proliferation (AID 504314);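 also: parasite DNA measured by SYBR Green fluorescence after red cell lysis; plate controls were DMSO vehicle for no effect and artemisinin wells for full effect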
In short: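 Erythrocytes infected with P. falciparum Dd2 (0.3% parasitemia, 2.5% hematocrit) exposed to compound 72 h at 37C, 5% CO2. Parasite DNA quantified by SYBR Green fluorescence after saponin/Triton lysis overnight; normalized to 0.29 uM artemisinin and DMSO.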

[2] = qHTS for Inhibitors of Plasmodium falciparum (GB4) proliferation (AID 504315);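 also: 0% = DMSO vehicle and -100% = 0.29 µM artemisinin control; nearly all actives have a fitted effect of over 50% in size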
In short: (§1)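 Erythrocytes infected with P. falciparum line (0.3% parasitemia, 2.5% hematocrit final) incubated with compounds 72 h at 37 °C, 5% CO2; SYBR Green lysis buffer added, fluorescence read next day. Normalized to 0.29 uM artemisinin and DMSO.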

[3] = qHTS for Inhibitors of Plasmodium falciparum (7G8) proliferation (AID 504316);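 also: series mostly up to about 6.7 µM; 0% = DMSO vehicle and -100% = 0.29 µM artemisinin full kill; nearly all actives have a fitted effect of over 65% in size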
In short: as §1

[4] = qHTS for Inhibitors of Plasmodium falciparum (HB3) proliferation (AID 504318);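 also: 0% = DMSO vehicle and -100% = artemisinin control; nearly all actives have a fitted effect of over 60% in size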
In short: as §1

[5] = qHTS for Inhibitors of Plasmodium falciparum (CP250) proliferation (AID 504320);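 also: plate controls were DMSO vehicle for no effect and 0.29 µM artemisinin control for full effect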
In short: as §1

[6] = target: Atrial natriuretic peptide receptor 1 (Homo sapiens) (UniProt P16066); assay: Natriuretic polypeptide receptor (hNpr1) antagonism - Pilot CMLD screen (AID 1347052; calls by dose curve;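 also: HEK293 cells with hNpr1 stimulated by hNppA peptide at 0.1 nM; cGMP level read as GloSensor luciferase luminescence after agonist stimulation; series mostly up to about 9.2 µM; % is scaled to controls: 0 for no effect and ±100 for the full control effect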)
Atrial natriuretic peptide receptor 1 (Homo sapiens), sequence (P16066 whole entry, looked up): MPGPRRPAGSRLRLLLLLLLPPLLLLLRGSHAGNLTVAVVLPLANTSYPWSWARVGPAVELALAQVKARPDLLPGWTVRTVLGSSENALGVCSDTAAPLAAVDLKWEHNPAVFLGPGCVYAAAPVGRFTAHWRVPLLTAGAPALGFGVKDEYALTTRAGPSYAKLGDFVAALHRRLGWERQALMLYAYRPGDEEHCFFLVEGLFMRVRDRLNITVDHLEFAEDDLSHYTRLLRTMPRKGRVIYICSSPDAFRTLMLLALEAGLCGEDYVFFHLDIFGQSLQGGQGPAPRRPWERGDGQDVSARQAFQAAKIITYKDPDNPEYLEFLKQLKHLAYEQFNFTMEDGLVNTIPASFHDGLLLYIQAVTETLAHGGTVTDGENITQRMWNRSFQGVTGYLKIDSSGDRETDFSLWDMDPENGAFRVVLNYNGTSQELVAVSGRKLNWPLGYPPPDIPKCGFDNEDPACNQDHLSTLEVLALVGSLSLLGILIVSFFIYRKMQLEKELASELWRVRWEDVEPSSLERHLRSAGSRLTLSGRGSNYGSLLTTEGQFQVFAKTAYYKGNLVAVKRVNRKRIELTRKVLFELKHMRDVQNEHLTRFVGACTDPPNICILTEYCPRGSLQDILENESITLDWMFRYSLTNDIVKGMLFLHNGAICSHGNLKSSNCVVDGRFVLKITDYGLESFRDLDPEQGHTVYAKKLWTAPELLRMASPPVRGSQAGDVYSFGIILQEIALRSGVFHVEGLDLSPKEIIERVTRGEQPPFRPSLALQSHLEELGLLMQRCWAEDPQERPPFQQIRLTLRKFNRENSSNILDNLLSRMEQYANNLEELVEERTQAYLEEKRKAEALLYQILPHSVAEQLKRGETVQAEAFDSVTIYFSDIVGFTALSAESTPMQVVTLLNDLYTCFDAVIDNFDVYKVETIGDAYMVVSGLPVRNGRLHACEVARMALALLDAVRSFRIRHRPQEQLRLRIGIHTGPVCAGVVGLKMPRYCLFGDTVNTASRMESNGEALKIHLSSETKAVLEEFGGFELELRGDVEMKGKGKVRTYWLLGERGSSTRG

COC(=O)C1=C2C=C(C)CC(C)N2C(=O)NC1c1ccccc1 (stereo unspecified)
inactive: Potency [1] | Potency [2] | Potency [3] | Potency [4] | Potency [5] | Potency [6]

COC(=O)c1nnc(C(=O)NCc2ccccc2)c2[nH]c3ccccc3c12
inactive: Potency [1] | Potency [2] | Potency [3] | Potency [4] | Potency [5] | Potency [6]

COc1ccc([C@]23Cc4c(ccc5ccccc45)[C@H](O2)c2c(cc(-c4ccccc4)oc2=O)O3)cc1
inactive: Potency [1] | Potency [2] | Potency [3] | Potency [4] | Potency [5] | Potency [6]

CCCCC1=CC2=C(c3ccco3)C(=O)C(C)(OC(=O)c3ccc(OC)cc3)C(=O)C2=CN1c1ccc(OC)cc1 (stereo unspecified)
inactive: activity, negative = inhibition [1] -0.773% [at 1.12 µM] | Potency [2] | Potency [3] | Potency [4] | Potency [5] | Potency [6]

C#CCCOC(=O)N1C2=NC(C(=O)OC)=C(C(=O)OC)[C@@H]3Nc4ccccc4[C@]23C[C@H]1C(=O)OC
inactive: Potency [1] | Potency [2] | Potency [3] | Potency [4] | Potency [5] | Potency [6]

C=CC1=C2C=C(C3CC3)N(Cc3ccccc3)C=C2C(=O)C(C)(OC(=O)c2ccco2)C1=O (stereo unspecified)
inactive: Potency [1] | Potency [2] | Potency [3] | Potency [4] | Potency [5] | Potency [6]

COC(=O)C1=C(C(=O)OC)[C@@H]2N(C)c3ccc(OC)cc3[C@@]23C[C@@H](C(=O)OC)N(C(=O)c2cc(C)oc2C)C3=N1
inactive: Potency [1] | Potency [2] | Potency [3] | Potency [4] | Potency [5] | Potency [6]

COC(=O)C[C@H]1c2ccccc2[C@@H]2C(=C[C@@H](C)[C@H]3C(=O)N(c4ccccc4)C(=O)[C@H]32)N1C(=O)OC
inactive: Potency [1] | Potency [2] | Potency [3] | Potency [4] | Potency [5] | Potency [6]

Cc1cccc(C)c1Nc1oc(-c2ccccc2)nc1C(C)(C)C
inactive: Potency [1] | Potency [2] | Potency [3] | Potency [4] | Potency [5] | Potency [6]

CCN1C(=O)[C@@H]2[C@H]3[C@H](O)[C@H](O)CC(=NO[C@H](C)c4cn([C@H](CO)Cc5ccccc5)nn4)[C@@H]3CC[C@H]2C1=O
inactive: Potency [1] | Potency [2] | Potency [3] | Potency [4] | Potency [5] | Potency [6]

CCOC(=O)OC[C@H]1O[C@H](C#Cc2ccc(F)cc2F)C=C[C@H]1OC(=O)OCC
inactive: Potency [1] | Potency [2] | Potency [3] | Potency [4] | Potency [5] | Potency [6]

CC[C@H](C)[C@@H](NC(=O)O[C@H]1C(=O)c2cc(OC)ccc2O[C@@H]1c1ccc(OC)c(Br)c1)C(=O)OC
inactive: Potency [1] | Potency [2] | Potency [3] | Potency [4] | Potency [5] | Potency [6]

CCCCCCC(=O)Cc1cc(OC)c(OC)cc1C=C(C(C)=O)C(=O)OC
inactive: Potency [1] | Potency [2] | Potency [3] | Potency [4] | Potency [5] | Potency [6]

COC(=O)C1=C(C)N(CCC(C)O[Si](C)(C)C(C)(C)C)C(=O)N(C(C)=O)C1c1ccccc1 (stereo unspecified)
inactive: Potency [1] | Potency [2] | Potency [3] | Potency [4] | Potency [5] | Potency [6]

COC(=O)[C@@]1(C=C2c3ccc(F)cc3[C@@H](OC)[C@@H]2C)[C@@H]2OCCC[C@@H]21
inactive: Potency [1] | Potency [2] | Potency [3] | Potency [4] | Potency [5] | Potency [6]

CCOC(=O)CN1C(=O)N(CC)C(C)=C(C(=O)OC)C1c1ccccc1 (stereo unspecified)
inactive: Potency [1] | Potency [2] | Potency [3] | Potency [4] | Potency [5] | Potency [6]

CCOC(=O)CN1C(=O)N[C@@H](c2ccccc2)[C@H](C(C)=O)[C@H]1C
inactive: Potency [1] | Potency [2] | Potency [3] | Potency [4] | Potency [5] | Potency [6]

CC(=O)OC[C@H]1O[C@H](CC=NOCC[C@@H]2C=C[C@@H](OC(C)=O)[C@@H](COC(C)=O)O2)C=C[C@@H]1OC(C)=O
inactive: Potency [1] | Potency [2] | Potency [3] | Potency [4] | Potency [5] | Potency [6]

O=C1CCCC=C1C(O)COCc1ccccc1 (stereo unspecified)
inactive: Potency [1] | Potency [2] | Potency [3] | Potency [4] | Potency [5] | Potency [6]

CCOC(=O)[C@@]1([C@@H](NC(=O)OC)c2ccccc2)CCCC1=O
inactive: Potency [1] | Potency [2] | Potency [3] | Potency [4] | Potency [5] | Potency [6]

COC(=O)CC=C[C@@H](C)[C@H](OC)c1c(Br)ccc2c1OCO2
inactive: Potency [1] | Potency [2] | Potency [3] | Potency [4] | Potency [5] | Potency [6]

CCN1C(=O)NC(c2ccccc2)C(C(=O)OC)=C1C (stereo unspecified)
inactive: Potency [1] | Potency [2] | Potency [3] | Potency [4] | Potency [5] | Potency [6]

CCN1C(=O)N[C@@H](CCc2ccccc2)[C@H](C(C)=O)[C@H]1C
inactive: Potency [1] | Potency [2] | Potency [3] | Potency [4] | Potency [5] | Potency [6]

CN1c2ccccc2[C@@]2(O)C(=O)[C@@]1(C)[C@@H]1c3ccccc3C[C@H]12
inactive: Potency [1] | Potency [2] | Potency [3] | Potency [4] | Potency [5] | Potency [6]

CC(C)=CCCC(C)=CCON=C1C[C@@H](O)[C@@H](O)[C@@H]2[C@H]3C(=O)N(C[C@@H]4CCCO4)C(=O)[C@@H]3CC[C@H]12
inactive: Potency [1] | Potency [2] | Potency [3] | Potency [4] | Potency [5] | Potency [6]

COc1ccc2c(c1)CO[C@H]([C@H](O)CBr)[C@H]2C=Cc1ccccc1
inactive: Potency [1] | Potency [2] | Potency [3] | Potency [4] | Potency [5] | Potency [6]
